In ChEMBL document CHEMBL1961873, “Compounds: GSK PKIS; Assays: Nanosyn kinase panel” (2012):

Legend:
[1] = biological target: Serine/threonine-protein kinase MARK2 (Homo sapiens) (UniProt Q7KZI7); conditions: at 1 µM
[2] = biological target: PAS domain-containing serine/threonine-protein kinase (Homo sapiens) (UniProt Q96RG2); conditions: at 0.1 µM
[3] = biological target: PAS domain-containing serine/threonine-protein kinase (Homo sapiens) (UniProt Q96RG2); conditions: at 1 µM
[4] = biological target: Phosphorylase b kinase gamma catalytic chain, skeletal muscle/heart isoform (Homo sapiens) (UniProt Q16816); conditions: at 0.1 µM
[5] = biological target: Phosphorylase b kinase gamma catalytic chain, skeletal muscle/heart isoform (Homo sapiens) (UniProt Q16816); conditions: at 1 µM
[6] = biological target: T1, Phosphorylase b kinase gamma catalytic chain, liver/testis isoform (Homo sapiens) (UniProt P15735); conditions: at 0.1 µM
T1 sequence (whole entry): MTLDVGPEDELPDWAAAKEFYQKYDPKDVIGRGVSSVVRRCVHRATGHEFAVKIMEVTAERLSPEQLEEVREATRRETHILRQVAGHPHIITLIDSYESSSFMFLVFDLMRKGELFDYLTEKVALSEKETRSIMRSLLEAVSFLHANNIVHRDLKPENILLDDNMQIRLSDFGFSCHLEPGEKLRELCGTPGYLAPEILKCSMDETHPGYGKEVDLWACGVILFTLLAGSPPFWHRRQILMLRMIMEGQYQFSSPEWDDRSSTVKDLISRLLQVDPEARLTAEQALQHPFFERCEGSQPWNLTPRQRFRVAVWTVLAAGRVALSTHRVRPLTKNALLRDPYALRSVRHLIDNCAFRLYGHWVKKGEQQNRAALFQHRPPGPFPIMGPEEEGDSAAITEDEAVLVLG

[7] = biological target: T1, Phosphorylase b kinase gamma catalytic chain, liver/testis isoform (Homo sapiens); conditions: at 1 µM
[8] = biological target: Serine/threonine-protein kinase pim-1 (Homo sapiens) (UniProt P11309); conditions: at 0.1 µM
[9] = biological target: Serine/threonine-protein kinase pim-1 (Homo sapiens) (UniProt P11309); conditions: at 1 µM
[10] = biological target: Serine/threonine-protein kinase pim-2 (Homo sapiens) (UniProt Q9P1W9); conditions: at 0.1 µM
[11] = biological target: Serine/threonine-protein kinase pim-2 (Homo sapiens) (UniProt Q9P1W9); conditions: at 1 µM
[12] = biological target: Serine/threonine-protein kinase pim-3 (Homo sapiens) (UniProt Q86V86); conditions: at 0.1 µM
[13] = biological target: Serine/threonine-protein kinase pim-3 (Homo sapiens) (UniProt Q86V86); conditions: at 1 µM
[14] = biological target: T2, MAP kinase-activated protein kinase 5 (Homo sapiens) (UniProt Q8IW41); conditions: at 0.1 µM
T2 sequence (whole entry): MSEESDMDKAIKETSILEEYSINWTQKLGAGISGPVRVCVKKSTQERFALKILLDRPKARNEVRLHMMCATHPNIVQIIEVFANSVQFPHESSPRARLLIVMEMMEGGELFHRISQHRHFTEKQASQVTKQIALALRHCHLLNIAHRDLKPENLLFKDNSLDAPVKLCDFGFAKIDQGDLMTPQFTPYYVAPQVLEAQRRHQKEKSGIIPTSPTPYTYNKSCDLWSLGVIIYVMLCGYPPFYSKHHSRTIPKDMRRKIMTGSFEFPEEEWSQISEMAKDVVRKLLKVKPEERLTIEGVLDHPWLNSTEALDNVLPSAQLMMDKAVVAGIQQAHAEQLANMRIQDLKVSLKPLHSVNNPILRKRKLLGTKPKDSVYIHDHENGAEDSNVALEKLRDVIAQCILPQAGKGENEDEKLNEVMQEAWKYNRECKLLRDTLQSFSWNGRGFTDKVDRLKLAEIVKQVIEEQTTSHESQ

[15] = biological target: T2, MAP kinase-activated protein kinase 5 (Homo sapiens); conditions: at 1 µM
[16] = biological target: Serine/threonine-protein kinase SIK1 (Homo sapiens) (UniProt P57059); conditions: at 0.1 µM
[17] = biological target: Serine/threonine-protein kinase SIK1 (Homo sapiens) (UniProt P57059); conditions: at 1 µM
[18] = biological target: Serine/threonine-protein kinase SIK2 (Homo sapiens) (UniProt Q9H0K1); conditions: at 0.1 µM
[19] = biological target: Serine/threonine-protein kinase SIK2 (Homo sapiens) (UniProt Q9H0K1); conditions: at 1 µM
[20] = biological target: T3, Serine/threonine-protein kinase TBK1 (Homo sapiens) (UniProt Q9UHD2); conditions: at 0.1 µM;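 also: values are the mean TBK1 inhibition, taken from the GSK PKIS screening data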
T3 sequence (whole entry): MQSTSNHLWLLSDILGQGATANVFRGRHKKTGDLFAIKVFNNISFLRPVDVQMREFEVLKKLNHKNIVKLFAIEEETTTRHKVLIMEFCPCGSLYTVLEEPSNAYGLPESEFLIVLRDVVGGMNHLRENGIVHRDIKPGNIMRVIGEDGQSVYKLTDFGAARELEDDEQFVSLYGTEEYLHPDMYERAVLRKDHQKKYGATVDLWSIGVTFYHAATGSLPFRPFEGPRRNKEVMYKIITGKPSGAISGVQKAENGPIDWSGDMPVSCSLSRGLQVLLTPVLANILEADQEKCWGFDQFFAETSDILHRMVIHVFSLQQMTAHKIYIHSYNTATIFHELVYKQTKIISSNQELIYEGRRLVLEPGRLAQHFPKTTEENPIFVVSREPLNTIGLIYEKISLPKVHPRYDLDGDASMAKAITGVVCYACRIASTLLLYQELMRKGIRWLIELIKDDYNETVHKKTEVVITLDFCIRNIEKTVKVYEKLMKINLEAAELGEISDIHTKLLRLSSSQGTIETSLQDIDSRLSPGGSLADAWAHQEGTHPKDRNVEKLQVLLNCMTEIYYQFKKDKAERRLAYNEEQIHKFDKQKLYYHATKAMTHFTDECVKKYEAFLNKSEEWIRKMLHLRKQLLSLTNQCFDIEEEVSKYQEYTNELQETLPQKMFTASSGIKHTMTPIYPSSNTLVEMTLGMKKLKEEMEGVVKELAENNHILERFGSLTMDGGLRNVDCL

Phosphorylase b kinase gamma catalytic chain, skeletal muscle/heart isoform (Homo sapiens), sequence (Q16816 whole entry, looked up, canonical isoform): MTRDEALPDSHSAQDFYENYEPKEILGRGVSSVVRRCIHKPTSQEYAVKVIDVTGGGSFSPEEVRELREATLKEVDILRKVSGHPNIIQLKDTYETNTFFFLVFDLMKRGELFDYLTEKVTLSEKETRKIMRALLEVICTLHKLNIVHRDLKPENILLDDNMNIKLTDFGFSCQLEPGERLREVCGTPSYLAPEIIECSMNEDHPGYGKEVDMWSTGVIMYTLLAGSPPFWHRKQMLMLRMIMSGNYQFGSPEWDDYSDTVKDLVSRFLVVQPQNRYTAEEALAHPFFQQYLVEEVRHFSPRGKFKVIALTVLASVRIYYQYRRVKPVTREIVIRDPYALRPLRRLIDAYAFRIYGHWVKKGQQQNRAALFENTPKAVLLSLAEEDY
Serine/threonine-protein kinase SIK1 (Homo sapiens), sequence (P57059 whole entry): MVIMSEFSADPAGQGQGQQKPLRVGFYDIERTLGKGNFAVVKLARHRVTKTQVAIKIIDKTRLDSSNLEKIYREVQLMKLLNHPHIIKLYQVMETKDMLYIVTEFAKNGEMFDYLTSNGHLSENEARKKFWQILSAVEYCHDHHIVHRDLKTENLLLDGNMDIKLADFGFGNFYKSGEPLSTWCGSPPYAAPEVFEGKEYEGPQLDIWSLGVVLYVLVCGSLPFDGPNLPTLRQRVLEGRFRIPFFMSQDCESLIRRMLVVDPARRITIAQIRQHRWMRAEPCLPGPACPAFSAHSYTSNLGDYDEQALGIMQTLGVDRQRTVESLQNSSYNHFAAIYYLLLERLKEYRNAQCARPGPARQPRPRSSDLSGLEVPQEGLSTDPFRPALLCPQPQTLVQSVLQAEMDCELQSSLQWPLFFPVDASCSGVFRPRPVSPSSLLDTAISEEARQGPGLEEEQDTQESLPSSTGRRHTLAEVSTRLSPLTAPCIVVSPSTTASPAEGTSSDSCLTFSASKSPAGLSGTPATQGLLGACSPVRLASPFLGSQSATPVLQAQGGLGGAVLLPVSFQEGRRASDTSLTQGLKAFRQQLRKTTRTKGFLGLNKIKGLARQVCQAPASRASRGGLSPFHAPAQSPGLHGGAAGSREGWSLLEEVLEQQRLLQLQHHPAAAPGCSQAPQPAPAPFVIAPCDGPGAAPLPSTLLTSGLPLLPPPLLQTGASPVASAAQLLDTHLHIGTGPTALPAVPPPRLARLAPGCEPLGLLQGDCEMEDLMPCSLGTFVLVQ
Serine/threonine-protein kinase pim-1 (Homo sapiens), sequence (P11309 whole entry, looked up): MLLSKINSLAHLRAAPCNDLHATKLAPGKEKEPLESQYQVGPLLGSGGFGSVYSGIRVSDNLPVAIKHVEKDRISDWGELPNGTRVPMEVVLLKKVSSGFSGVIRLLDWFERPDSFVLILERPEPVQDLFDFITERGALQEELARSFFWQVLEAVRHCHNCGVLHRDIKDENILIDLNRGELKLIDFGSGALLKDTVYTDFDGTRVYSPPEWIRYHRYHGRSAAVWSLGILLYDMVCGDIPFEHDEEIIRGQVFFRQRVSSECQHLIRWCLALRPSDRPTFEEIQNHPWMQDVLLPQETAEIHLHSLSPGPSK
Serine/threonine-protein kinase MARK2 (Homo sapiens), sequence (Q7KZI7 whole entry, the tested form may be a part): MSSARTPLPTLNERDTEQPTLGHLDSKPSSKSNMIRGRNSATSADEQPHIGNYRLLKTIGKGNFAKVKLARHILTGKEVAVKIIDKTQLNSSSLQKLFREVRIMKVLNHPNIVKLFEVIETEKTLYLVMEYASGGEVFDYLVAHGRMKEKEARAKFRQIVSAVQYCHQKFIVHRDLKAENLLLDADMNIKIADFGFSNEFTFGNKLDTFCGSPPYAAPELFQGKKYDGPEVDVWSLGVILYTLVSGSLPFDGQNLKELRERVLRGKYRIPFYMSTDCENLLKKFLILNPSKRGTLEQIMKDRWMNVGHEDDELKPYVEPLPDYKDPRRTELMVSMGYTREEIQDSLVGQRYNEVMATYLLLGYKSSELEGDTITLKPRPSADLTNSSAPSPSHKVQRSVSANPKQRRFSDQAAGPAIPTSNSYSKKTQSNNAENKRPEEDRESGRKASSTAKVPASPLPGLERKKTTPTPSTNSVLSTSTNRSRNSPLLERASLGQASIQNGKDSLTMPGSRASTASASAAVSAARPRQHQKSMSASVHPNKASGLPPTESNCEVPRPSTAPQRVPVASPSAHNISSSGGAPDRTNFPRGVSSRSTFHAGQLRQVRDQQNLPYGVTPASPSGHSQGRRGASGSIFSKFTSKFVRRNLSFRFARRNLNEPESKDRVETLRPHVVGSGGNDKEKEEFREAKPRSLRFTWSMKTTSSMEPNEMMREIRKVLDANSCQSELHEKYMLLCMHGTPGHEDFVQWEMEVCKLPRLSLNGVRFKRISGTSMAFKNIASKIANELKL
PAS domain-containing serine/threonine-protein kinase (Homo sapiens), sequence (Q96RG2 whole entry, the tested form may be a part, canonical isoform): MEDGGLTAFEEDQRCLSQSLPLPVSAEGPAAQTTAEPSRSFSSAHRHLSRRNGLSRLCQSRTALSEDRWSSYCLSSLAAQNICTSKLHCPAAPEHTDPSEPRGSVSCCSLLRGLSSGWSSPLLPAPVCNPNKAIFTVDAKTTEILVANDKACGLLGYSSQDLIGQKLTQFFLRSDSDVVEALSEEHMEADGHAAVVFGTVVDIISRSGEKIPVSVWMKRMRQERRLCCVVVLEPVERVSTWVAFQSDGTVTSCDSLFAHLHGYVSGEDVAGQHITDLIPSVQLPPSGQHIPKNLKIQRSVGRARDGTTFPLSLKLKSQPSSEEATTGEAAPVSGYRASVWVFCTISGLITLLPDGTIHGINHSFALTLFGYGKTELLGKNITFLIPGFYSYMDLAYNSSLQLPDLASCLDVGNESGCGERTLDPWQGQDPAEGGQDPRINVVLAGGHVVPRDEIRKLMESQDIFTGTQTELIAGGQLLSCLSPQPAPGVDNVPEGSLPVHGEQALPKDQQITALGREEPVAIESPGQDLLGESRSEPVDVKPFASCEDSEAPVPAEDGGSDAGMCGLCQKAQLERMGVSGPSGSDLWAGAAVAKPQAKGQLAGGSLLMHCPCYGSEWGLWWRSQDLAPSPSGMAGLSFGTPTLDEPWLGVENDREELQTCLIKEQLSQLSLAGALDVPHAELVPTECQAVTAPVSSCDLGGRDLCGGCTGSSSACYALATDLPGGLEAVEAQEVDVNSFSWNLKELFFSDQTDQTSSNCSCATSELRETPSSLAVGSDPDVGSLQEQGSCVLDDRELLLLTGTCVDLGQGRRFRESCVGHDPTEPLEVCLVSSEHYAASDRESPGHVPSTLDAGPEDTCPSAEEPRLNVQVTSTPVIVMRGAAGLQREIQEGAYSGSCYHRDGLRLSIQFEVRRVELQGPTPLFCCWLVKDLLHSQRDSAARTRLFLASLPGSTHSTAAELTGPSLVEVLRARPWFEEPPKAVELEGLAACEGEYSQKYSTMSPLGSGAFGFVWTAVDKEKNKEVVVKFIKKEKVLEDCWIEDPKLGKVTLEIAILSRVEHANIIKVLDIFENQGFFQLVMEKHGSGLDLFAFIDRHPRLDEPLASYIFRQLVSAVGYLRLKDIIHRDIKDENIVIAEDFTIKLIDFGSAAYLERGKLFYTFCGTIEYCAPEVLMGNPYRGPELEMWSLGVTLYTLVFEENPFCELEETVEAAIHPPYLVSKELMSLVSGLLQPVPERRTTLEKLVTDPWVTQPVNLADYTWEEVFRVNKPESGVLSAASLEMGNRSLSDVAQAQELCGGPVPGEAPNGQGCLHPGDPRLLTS
Serine/threonine-protein kinase pim-2 (Homo sapiens), sequence (Q9P1W9 whole entry, looked up): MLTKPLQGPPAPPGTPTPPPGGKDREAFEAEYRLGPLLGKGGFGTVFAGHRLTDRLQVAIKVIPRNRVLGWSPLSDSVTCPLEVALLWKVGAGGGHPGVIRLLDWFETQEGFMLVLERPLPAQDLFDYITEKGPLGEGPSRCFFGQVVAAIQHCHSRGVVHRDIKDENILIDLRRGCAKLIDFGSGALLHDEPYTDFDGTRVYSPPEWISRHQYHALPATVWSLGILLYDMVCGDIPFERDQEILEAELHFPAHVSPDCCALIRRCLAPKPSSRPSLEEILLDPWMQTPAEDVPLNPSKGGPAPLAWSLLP
Serine/threonine-protein kinase SIK2 (Homo sapiens), sequence (Q9H0K1 whole entry, looked up): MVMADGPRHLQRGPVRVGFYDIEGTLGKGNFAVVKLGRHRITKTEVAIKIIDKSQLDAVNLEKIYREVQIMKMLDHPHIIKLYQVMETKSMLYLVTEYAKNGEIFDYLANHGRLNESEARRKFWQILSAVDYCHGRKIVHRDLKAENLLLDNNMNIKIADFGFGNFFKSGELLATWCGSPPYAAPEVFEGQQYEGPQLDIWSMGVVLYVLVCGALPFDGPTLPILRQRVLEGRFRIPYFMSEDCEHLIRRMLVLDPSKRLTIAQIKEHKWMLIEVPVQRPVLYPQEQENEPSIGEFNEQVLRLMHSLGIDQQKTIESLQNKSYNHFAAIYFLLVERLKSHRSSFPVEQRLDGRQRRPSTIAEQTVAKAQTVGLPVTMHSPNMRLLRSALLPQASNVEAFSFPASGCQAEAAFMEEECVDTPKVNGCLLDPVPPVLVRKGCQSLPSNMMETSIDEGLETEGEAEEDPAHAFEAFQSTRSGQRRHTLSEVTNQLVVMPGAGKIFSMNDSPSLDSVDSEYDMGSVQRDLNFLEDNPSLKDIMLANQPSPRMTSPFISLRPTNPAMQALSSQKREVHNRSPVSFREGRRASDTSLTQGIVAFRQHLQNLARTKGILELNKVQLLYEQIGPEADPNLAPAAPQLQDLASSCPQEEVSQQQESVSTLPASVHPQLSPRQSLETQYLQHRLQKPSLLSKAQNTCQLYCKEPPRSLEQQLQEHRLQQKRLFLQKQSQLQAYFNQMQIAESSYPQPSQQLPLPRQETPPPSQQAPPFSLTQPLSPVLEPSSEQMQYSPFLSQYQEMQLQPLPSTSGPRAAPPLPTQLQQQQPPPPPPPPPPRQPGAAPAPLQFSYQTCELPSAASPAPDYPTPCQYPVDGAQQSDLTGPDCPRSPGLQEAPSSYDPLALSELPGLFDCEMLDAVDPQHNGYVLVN

| SMILES | inhibition [1] [%] | inhibition [2] [%] | inhibition [3] [%] | inhibition [4] [%] | inhibition [5] [%] | inhibition [6] [%] | inhibition [7] [%] | inhibition [8] [%] | inhibition [9] [%] | inhibition [10] [%] | inhibition [11] [%] | inhibition [12] [%] | inhibition [13] [%] | inhibition [14] [%] | inhibition [15] [%] | inhibition [16] [%] | inhibition [17] [%] | inhibition [18] [%] | inhibition [19] [%] | inhibition [20] [%] |
| --- | --- | --- | --- | --- | --- | --- | --- | --- | --- | --- | --- | --- | --- | --- | --- | --- | --- | --- | --- | --- |
| CCC(=O)Nc1ccc(C)c(-c2ccc(C(=O)NCC3CC3)cc2)c1 | 1.92 | -0.16 | -0.9 | 1.26 | 4.36 | 2.68 | 2.43 | 1.37 | 1.55 | -2.01 | 0.38 | 0.17 | 0.73 | 0.96 | 0.76 | 4.61 | 5.28 | 4.06 | 6.63 | 2.36 |
| CCc1nccc2c1nc(-c1nonc1N)n2CC | 1.67 | 0.71 | 0.86 | 3.65 | 1.98 | -0.2 | -2.03 | 0.32 | 1.23 | 0.4 | 1.27 | -0.38 | -2.26 | -0.45 | -1.56 | 0.62 | 4.31 | -4.39 | 6.79 | 1.12 |
| CN(C)c1ccc2c(c1)/C(=C/Nc1ccc(S(N)(=O)=O)cc1)C(=O)N2 | 18.6 | -0.32 | -0.69 | 15.3 | 49.3 | 2.06 | 13.8 | 1.26 | 1.23 | 0.23 | 1.18 | 0.39 | 0.56 | 0.23 | 0.46 | 3.94 | 14.7 | 5.24 | 18.2 | 6.65 |
| CS(=O)(=O)CCNCc1cc(-c2cc3c(Nc4ccc(OCc5cccc(F)c5)c(Cl)c4)ncnc3s2)cs1 | 0.65 | -1.66 | -1.38 | 1.42 | 3.57 | 3.77 | 4.76 | 1.41 | 2.26 | -0.84 | -0.99 | 0.08 | 2.3 | 2.2 | 1.6 | 7.53 | 7.6 | 7.98 | 0.61 | 5.03 |
| C[C@@H](Oc1cc(-n2cnc3ccc(OC4CCN(C)CC4)cc32)sc1C(N)=O)c1ccccc1Cl | 9.93 | -0.56 | 0.38 | 2.08 | 5.16 | 5.55 | 4.86 | 16.1 | 65.3 | -4.35 | -3.56 | 8.14 | 45 | 1.31 | 1.54 | 3.1 | 19.3 | 6.72 | 14 | 4.61 |
| O=C1Nc2ccc(I)cc2C1=Cc1cc(Br)c(O)c(Br)c1 | 2.16 | -2.03 | -1.55 | -0.98 | 3.92 | 4.05 | 4.75 | 2.05 | 11.4 | 0.13 | 18.2 | 1.85 | 17.7 | 1.19 | 1.78 | 8.91 | 9.38 | 4.92 | 9.04 | 3.66 |
| O=C(Nc1n[nH]c2cc(-c3cc(F)ccc3F)ccc12)C1CC1 | -0.47 | -1.13 | -2.73 | 4.9 | 5.59 | 3.06 | 1.94 | -0.51 | 1.3 | 0.05 | -0.55 | -2.08 | -1.66 | 0.74 | 0.41 | 5.25 | 11.2 | 10.9 | 21.9 | 3.98 |
| COc1cccc(-n2cnc3c(N/N=C/c4ccncc4)ncnc32)c1 | 4.05 | 1.87 | 4.15 | -0.02 | 2.55 | 1.83 | 6.48 | -0.24 | -0.03 | -3.51 | -3.43 | 3.67 | 6.5 | 0.59 | 2.56 | 1.88 | 12 | 9.07 | 34.1 | 0.99 |
| NS(=O)(=O)c1ccc(Nc2cc(-c3ccc(O)c(F)c3)n[nH]2)cc1 | 7.38 | -0.77 | -1.58 | -0.19 | 16 | -5.86 | -3.66 | -1.13 | 0.95 | -0.39 | 0.39 | -0.55 | 1.15 | -1.43 | -1.22 | -8.2 | -0.79 | -6.2 | 8.46 | -1 |
| c1ccc(Oc2ccc(Nc3ncc(-c4ccccc4)o3)cc2)cc1 | 0.42 | -0.25 | 0.08 | 0.99 | 2.96 | 1.62 | 0.32 | 0.45 | 0.21 | 0.31 | 0.53 | 0.36 | 1.18 | 0.66 | 0.94 | 2.57 | 3.12 | 1.87 | 1.2 | 3.15 |
| COc1cc(C)c(N(C)C(=O)CN(C)C)cc1Nc1nc(Nc2cccc(F)c2C(N)=O)c2cc[nH]c2n1 | 1.79 | 0.61 | -1.13 | -1.13 | 2.95 | 3.64 | -0.16 | 1.05 | 3.33 | -3.42 | -2.78 | -0.52 | 0.76 | 0.02 | -1.14 | 3.07 | 5.4 | 4.5 | 2.04 | 1.26 |
| O=C(Nc1n[nH]c2nc(-c3ccco3)ccc12)C1CC1 | 0.11 | 0.36 | -0.43 | 1.05 | 3.2 | 0.75 | -0.31 | 1.36 | 0.54 | 0.1 | -0.06 | 0.6 | -0.35 | -0.19 | -1.25 | 4.89 | 3.71 | 0.98 | 3.32 | 1.19 |
| Cc1nnc(-c2ccc(C)c(-c3ccc(C(=O)NCc4ccc(Cl)cc4)cc3)c2)o1 | 2.93 | -0.31 | 0.36 | 4.66 | 5.75 | 5.44 | 5.11 | 0.2 | 1.19 | -3.59 | -2.67 | 0.64 | 0.96 | 1.56 | 2.59 | 1.09 | 7.21 | 5.11 | 11.4 | 1.16 |
| COc1cc(Nc2ncc(-c3ccccc3)o2)cc(OC)c1OC | 15.6 | 0.63 | -0.67 | 3.23 | 20.9 | -2.9 | -2.15 | 0.68 | 2.12 | 0.06 | 1.06 | 0.31 | 1.87 | -0.54 | 0.01 | 0.98 | 27.4 | 3.12 | 30.6 | 2.26 |
